# EBV LMP1 NFkB: reduces LMP1-driven NF-kappaB luciferase signal | LMP1-induced NF-kappaB luciferase reporter cells, luminescence | inhibition, % at 12.5 µM | hit rate 0.69% among 350,000; in the data active means inhibition above about 41%;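 further: 0% = neutral control wells and 100% = reference inhibitor control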
# HSF1 inh: HSF1 inhibition; NIH3T3-HGL HSE-luciferase, MG132-induced, luminescence 8 h; stronger effect = lower value; activity change, negative = inhibition, % at 7.5 µM (by protocol); hit rate 0.77% among 300,000; AID 2098;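 active means more than half of replicate wells show activity change below -50%, luminescence cut by over half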;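 further: luciferase reports HSF-1 transcriptional activity via heat shock element; 0% = median of DMSO wells and -100% = zero luminescence signal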
# HSF-1 act: increases HSF-1 driven luciferase reporter signal | activation, % at 9 µM | hit rate 1.7% among 300,000 | NIH3T3-HGL HSF-1 luciferase reporter, MG132, 8 h; 100% = twice DMSO control signal;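 active means mean replicate activation of at least 50% with a set share of replicates each reaching 50%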;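 further: 0% = median of the neutral control wells and 100% = twice that signal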
# TROY NFkB inh: TROY signaling inhibition | inhibition, % at 10 µM | hit rate 0.98% among 360,000 | Q293 LMP1-TROYcd NF-kB luciferase reporter, 4 h;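 active means compounds whose plate-normalised and pattern-corrected inhibition of the luciferase reporter signal at the single screening dose is 50% or more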
# HSP90 refold inh: blocks HSP90-mediated luciferase refolding in reticulocyte lysate; Rabbit reticulocyte lysate, luciferase refolding luminescence, 3 h; inhibition, % at 5.6 µM; hit rate 0.91% among 290,000; AID 1789;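 active means inhibition above the screen-wide mean plus 3 SD, computed separately per campaign, cut at about 16% in these data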;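 further: 0% = DMSO wells and 100% = 60 µM geldanamycin wells; inhibitors lower the luminescence because luciferase stays unfolded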
# TWEAK-Fn14 inh: TWEAK-Fn14 signaling inhibition; TWEAK-stimulated Fn14 reporter cells, luciferase luminescence, 8 h; hit rate 2% among 360,000; AID 1159606; inhibition, % at 10 µM; in the data active means inhibition above about 50%
# * marks the source's active call; other numbers are inactive results; · = no result given. This is a sample that favours compounds with a hit; in the whole collection about 4.7% have one here.
SMILES,EBV LMP1 NFkB,HSF1 inh,HSF-1 act,TROY NFkB inh,HSP90 refold inh,TWEAK-Fn14 inh
CCCNC(=O)C1(C)CCCN(Cc2ccccc2-c2ccccc2)C1 (stereo not given),·,·,·,-6.8,·,-10.2
CC1(C(=O)NS(=O)(=O)C2CC2)CCN(C(=O)c2ccc(F)c(Cl)c2)C1 (stereo not given),·,·,·,6.9,·,-18.7
CCCC(Oc1ccc(Br)cc1)c1nc2c3cc(OC)c(OC)cc3nc(=S)n2[nH]1 (stereo not given),0.5,-6.7,-2.4,61.6*,1.3,43.1
O=C(c1cc2sccc2n1Cc1ccc(F)cc1)N1CCN(c2nc3ccccc3s2)CC1,27.5,1.4,-5.9,29.7,8.1,64.8*
CCCS/C(N)=N/N=C/c1ccccc1O,-21.2,13.3,55.8*,-61.9,-0.5,-1.0
CC1(C)CC(=O)C(C2C3=C(CC(C)(C)CC3=O)OC3=C2C(=O)CC(C)(C)C3)=C(O)C1,-11.9,23.2,66.8*,13.1,-9.1,3.3
CCCCNC(=O)C1(C)CCCCN1C(=O)c1oc2ccccc2c1C (stereo not given),·,·,·,2.5,·,3.0
CCOc1ccc(-c2cc(C(=O)Nc3ccc(F)cc3)[nH]n2)c(C)c1,·,·,·,-60.0,·,-27.1
Cc1cccc(NC(=O)c2ccc(N3CCOCC3)c([N+](=O)[O-])c2)n1,-19.6,6.9,2.4,-15.3,2.7,-24.3
Cn1nnnc1Sc1ncnc2scc(-c3ccc(F)cc3)c12,70.6*,40.5,62.4*,28.6,2.0,57.1*
COc1ccc(-c2oc3c(c2C(=O)OCCO)C(OCCCO)CCC3)cc1 (stereo not given),·,·,·,-1.7,·,12.5
CC1(C)CC(=O)C(C2C3=C(CC(C)(C)CC3=O)Oc3ccccc32)=C(O)C1 (stereo not given),0.0,-4.8,-5.5,14.4,2.5,4.5
O=C(Nc1ccc(C(=O)O)cc1)Nc1ccc([N+](=O)[O-])cc1,-3.0,-3.1,-12.9,12.2,-7.4,16.7
CC1(C(=O)NCc2ccc3c(c2)OCO3)CCN1C(=O)CCc1ccc(Cl)cc1Cl (stereo not given),·,·,·,33.7,·,11.4
Cc1ccc(OCC(O)CN2C(=O)NC(C)(C)C2=O)c(C)c1 (stereo not given),-1.5,-0.9,6.3,-11.2,0.7,5.2
O=C(Nc1ccccc1OC(F)F)c1cc2c(s1)CCC2,9.7,·,·,-64.1,0.2,-54.2
CC1Cc2ccccc2N1C(=O)CSc1nc2ccccc2s1 (stereo not given),-2.5,19.2,55.7*,-18.3,-1.0,-17.8
Cc1sc(NC(=O)c2ccc(F)cc2)c(CN2CCCCCC2)c1C,-10.7,38.5,56.5*,-63.9,-1.0,-6.1
CCN(CC)C(=S)SCC(=O)c1ccc(F)cc1,-38.5,43.0,65.9*,-36.9,0.6,-21.3
COC(=O)c1cn(C(=O)/C=C/c2ccc(OC)c(OC)c2)c2ccccc12,-33.4,41.9,60.5*,17.4,0.2,37.9
CC(=O)C1=CCC(c2ccccc2)N(S(=O)(=O)c2ccccc2)C1 (stereo not given),·,·,·,2.8,·,-0.1
COc1cc2c(cc1OC)/C(=C/c1ccc(Cl)cc1)C(=O)OC2,10.3,28.3,44.4,50.2*,3.4,25.3
C[C@H]1CN([C@@H](C)CO)S(=O)(=O)c2ccc(C#Cc3ccccn3)cc2O[C@@H]1CN(C)C(=O)C1CC1,-8.5,·,·,18.7,·,-9.2
COc1cc(NC(=O)Cc2cccs2)ccc1-n1cnnn1,-4.7,38.3,75.5*,·,-1.2,91.1*
COc1ccc(S(=O)(=O)N2CCCC(c3cc(C(=O)NCc4cccnc4)no3)C2)cc1 (stereo not given),·,·,·,7.7,·,-4.5
SMILES,EBV LMP1 NFkB,HSF1 inh,HSF-1 act,TROY NFkB inh,HSP90 refold inh,TWEAK-Fn14 inh
COC(=O)C1=C(C)N(c2ccc(Cl)cc2)/C(=C/c2ccc(O)cc2)C1=O,3.9,-1.1,12.8,15.7,1.4,57.0*
CN(CC1CCCN(CCc2ccccc2F)C1)C(=O)c1cc2ccccc2o1 (stereo not given),-0.9,·,·,4.6,·,9.4
COCCNC(=O)C1CCCN(C(=O)c2nc(C)oc2C)CC1 (stereo not given),·,·,·,11.3,·,-10.3
Cc1cc(C2=NNC(=NC3CC3)SC2)c(C)n1-c1ccccc1,73.7*,-25.4,-36.7,47.3,13.3,95.6*
NC(CCc1ccccc1)c1csc(Nc2cnccn2)n1 (stereo not given),·,·,·,10.9,·,-19.6
C[C@@H]1CCCCO[C@H](CN(C)Cc2ccc3c(c2)OCO3)[C@@H](C)CN([C@H](C)CO)C(=O)c2cc(NC(=O)c3ccccc3)ccc2O1,3.0,·,·,3.9,·,7.4
COc1ccc2sc(-c3ccc(S(C)(=O)=O)cc3)c(C#CCO)c2c1,-12.3,·,·,46.3,·,77.2*

# High-throughput results as filed in PubChem.
